These results are taken from PubChem BioAssay.

Where “and” joins values, the source holds several entries; their conditions need not be identical. Equal values may be shown once. Inconclusive results are not listed. Calls of active or inactive are those of the source.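 The calls were made as follows, unless noted: active = thallium flux through the channel raised or lowered by more than 3 SD from vehicle-only wells, actives on both sides; inactive = the rest.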

By remaining activity is commonly meant the signal under treatment as a percentage of the control signal. For orientation: inhibition means the change of the read-out against control, counted positive when it falls.

The test system of assay [1] is Neuropilin-2 / VEGF-C interaction (human). Briefly: inhibitors of NRP2–VEGF-C binding, biochemical, microplate binding format, z-score (AID 743281; call rule not given here). The settings on record: microplate NRP2/VEGF-C binding assay; stronger effect = lower value.
The nature of assay [2]: modulation of C. elegans fzo-1 (AID 1259413; call rule not given here;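 also: fzo-1 mutant C. elegans worms in liquid wells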). The note with it: C. elegans fzo-1 modulator screen, mean read-out; stronger effect = higher value.
For assay [3], the system named is Aerobactin synthetase IucA (Klebsiella pneumoniae). Briefly: IucA aerobactin synthetase inhibitors, biochemical, Tocris library, absorbance (AID 1345561; call rule not given here;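 also: 100% = enzyme without compound and 0% = no enzyme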). The note with it: purified IucA enzyme assay, absorbance (OD) read-out; stronger effect = lower value;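 tested at 8 µM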.
Assay [4] can be described thus: viability rescue of complex I mutant cybrids, primary screen, cell-based, galactose medium, ATP luminescence (AID 1645843;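 active = z-score of at least 1.8 in each of two replicates, scored against plate mean and spread of sample wells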;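 also: positive z means more ATP and so rescue of galactose-driven cybrid death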). The settings on record: complex I mutant cybrid cells, 72 h, stronger effect = higher value.
A further assay deals with F380Y/beta1. Kind of assay: modulators of BK channel variants, profiling panel, selectivity assay, cell-based, U2OS BacMam, thallium flux, beta subunits (AID 1259406).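 Also: initial slope of Thallos dye fluorescence rise after thallium is added; log ratio against the mean of 0.3% DMSO vehicle wells on the same plate.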 The note with it: at 30 µM.
In a further assay the test system is F380Y/beta4. The description is as above. The note with it: at 30 µM.
The target in assay [5] is Calcium-activated potassium channel subunit alpha-1 (Homo sapiens) + Leucine-rich repeat-containing protein 26 (Homo sapiens) (UniProt Q12791+Q2I0M4). The description is as above. The settings on record: F380Y/Slo1WT/gamma1, at 30 µM.
In the next assay the test system is R275C/beta4. The description is as above. The settings on record: at 30 µM.
In assay [6] the target is NAD(+) hydrolase SARM1 (Homo sapiens) (UniProt Q6SZW1). Kind of assay: SARM1 TIR NADase inhibitors, cell lysate, NAD-Glo luminescence (AID 1508614;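 active = compound whose remaining NAD level is above about 45 nM, limit read from the data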;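 also: higher remaining NAD means stronger inhibition of SARM1 NADase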). The settings on record: SAM-TIR HEK293T lysate NADase, at 1 µM, stronger effect = higher value.
Assay [7] in a line: polyglutamine-triggered caspase-3 activation inhibitors, cell-based (AID 1583). The note with it: polyglutamine-induced caspase-3 activation, cell assay; stronger effect = higher value;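 tested at 10 µM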.
The nature of assay [8]: suppressors of polyQ aggregation in yeast, 75Q-TubU reporter (AID 1593). The note with it: Yeast 75Q polyglutamine aggregation reporter.
Assay [9] can be described thus: differential killing of epithelial or mesenchymal cells, primary screen, imaging, PC-3E GFP, TEM4-18 mCherry, co-culture (AID 1345086;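 active = compounds killing one labelled cell type while sparing the other, by normalised counts and ratio limits, not self-fluorescent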;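 also: cells exposed to compound for 72 h before imaging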;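 as to red/green cell ratio (normalised): normalised mesenchymal count divided by normalised epithelial count so high means epithelial killing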). The note with it: imaging cell counts, at 1 µM.
Assay [10] has as its system Hepatitis C virus NS3 helicase. Briefly: HCV NS3 helicase inhibitors, primary screen, biochemical, fluorescence polarization, LOPAC1280 library (AID 687035; in the data active = inhibition above about 37%). The note with it: Purified HCV NS3 helicase, Cy5-dT15 ssDNA binding fluorescence polarization; stronger effect = higher value; concentration not given here. On the technique in general: Polarisation of emitted light reports the rotation of a fluorescent probe.

Assay [11] can be described thus: Cy5 fluorescence quenching or enhancement artefacts, artefact control for HCV NS3 helicase inhibitor project, biochemical, LOPAC1280 (AID 687037; call rule not given here). The settings on record: Cy5-DNA-NS3h complex fluorescence interference counterscreen. For orientation: Counterscreens check selectivity or assay interference.
The nature of assay [12]: growth inhibition of DIPG glioma cells, dose response, cell-based, SU-DIPG-XIII, MIPE4.0, CellTiter-Glo, qHTS (AID 1347061; cut-off not given, nearly all actives have AC50 up to about 37 µM;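 also: cells exposed to compound for 48 hours before readout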). The settings on record: SU-DIPG-XIII viability, CellTiter-Glo ATP luminescence.
Assay [13] in a line: growth inhibition of DIPG glioma cells, dose response, cell-based, JHH-DIPG-1, MIPE4.0, CellTiter-Glo, qHTS (AID 1347062; cut-off not given, nearly all actives have AC50 up to about 27 µM). The note with it: JHH-DIPG-1 viability, CellTiter-Glo ATP luminescence. In general terms: ATP-based viability assays read luminescence as a measure of living cells.
The nature of assay [14]: growth inhibition of DIPG glioma cells, dose response, cell-based, SU-DIPG-IV, MIPE4.0, CellTiter-Glo, qHTS (AID 1347063; cut-off not given, nearly all actives have AC50 up to about 30 µM;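 also: compound exposure lasted 48 hours before the viability readout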). The note with it: SU-DIPG-IV viability, CellTiter-Glo ATP luminescence.
A short description of assay [15]: phospholipid biosynthesis inhibitors in animal cells, primary screen, cell-based, LOPAC library, screen 4 (AID 1347384; call rule not given here). The note with it: phospholipid biosynthesis inhibition screen, at 10 µM.
Assay [16] in a line: survival rescue of mitochondrial mutant cells in low glucose, primary screen, MELAS cybrids, Rieske KO mouse fibroblasts, CellTiter-Glo (AID 1508586;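 active = mean z-score across replicates of 1.96 or higher in either the MELAS or the Rieske mutant cell line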;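 also: z relative to plate mean and SD of compound and empty wells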).
The mark [17] stands for this setting: MELAS cybrid survival, CellTiter-Glo 48 h, stronger effect = higher value.
Setting [18] is: Rieske KO mouse fibroblast survival, CellTiter-Glo 72 h.

Sequence of Calcium-activated potassium channel subunit alpha-1 (Homo sapiens) + Leucine-rich repeat-containing protein 26 (Homo sapiens) (Q2I0M4 whole entry, looked up, one chain of several): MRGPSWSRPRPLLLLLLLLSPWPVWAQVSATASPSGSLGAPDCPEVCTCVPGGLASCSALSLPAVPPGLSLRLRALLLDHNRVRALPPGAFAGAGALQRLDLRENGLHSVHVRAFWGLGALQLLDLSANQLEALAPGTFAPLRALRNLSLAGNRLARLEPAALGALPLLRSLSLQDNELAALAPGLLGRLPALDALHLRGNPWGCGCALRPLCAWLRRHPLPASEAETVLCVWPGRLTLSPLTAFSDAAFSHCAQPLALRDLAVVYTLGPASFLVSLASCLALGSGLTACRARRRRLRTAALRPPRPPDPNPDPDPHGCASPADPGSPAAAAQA
Sequence of NAD(+) hydrolase SARM1 (Homo sapiens) (Q6SZW1 whole entry, looked up): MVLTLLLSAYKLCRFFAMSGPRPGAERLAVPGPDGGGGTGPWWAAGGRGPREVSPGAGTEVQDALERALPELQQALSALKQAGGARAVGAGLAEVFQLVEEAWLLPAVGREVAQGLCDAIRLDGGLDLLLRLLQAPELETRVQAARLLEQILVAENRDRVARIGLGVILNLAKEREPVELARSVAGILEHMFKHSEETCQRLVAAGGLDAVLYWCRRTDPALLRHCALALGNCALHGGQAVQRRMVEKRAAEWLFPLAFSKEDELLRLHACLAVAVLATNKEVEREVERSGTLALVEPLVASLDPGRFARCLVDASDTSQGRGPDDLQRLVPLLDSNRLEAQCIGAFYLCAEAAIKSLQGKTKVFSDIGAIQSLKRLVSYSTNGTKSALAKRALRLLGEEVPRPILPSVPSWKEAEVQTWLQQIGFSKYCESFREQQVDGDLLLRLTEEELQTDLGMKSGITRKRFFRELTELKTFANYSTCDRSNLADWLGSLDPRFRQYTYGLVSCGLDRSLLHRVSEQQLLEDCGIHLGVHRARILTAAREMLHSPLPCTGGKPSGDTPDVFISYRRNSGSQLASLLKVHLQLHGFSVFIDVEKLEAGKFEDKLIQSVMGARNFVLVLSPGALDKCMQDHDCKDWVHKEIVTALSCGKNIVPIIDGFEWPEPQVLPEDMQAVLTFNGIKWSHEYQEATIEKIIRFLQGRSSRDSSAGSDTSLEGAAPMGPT

Take `Oc1cc2c(cc1O)[C@H]1c3ccccc3CN[C@@H]1CC2`: the z-score in assay [1] was -4.26 (active); in [4], -1.23 (inactive). Also, the mean signal in assay [2] is 249 (inactive). Moreover, the remaining activity in [3] is 97.5% (inactive). Besides, the log fold change Tl+ flux in the assay with F380Y/beta1 was 0.0598 (inactive); in the assay with F380Y/beta4, -0.0725 (inactive); in assay [5], 0.0857 (inactive); in the assay with R275C/beta4, 0.0776 (inactive).
As for `Cc1ccc(-c2nc3ccc(C)cn3c2CC(=O)N(C)C)cc1`, the z-score in assay [1] was -0.569 (inactive); in assay [4], 1.03 (inactive). Further, the mean signal in [2] was 258 (inactive). Also, the remaining NAD in [6] was 10 nM (inactive). Also, the log fold change Tl+ flux in the assay on F380Y/beta1 was 0.0272 (inactive); with F380Y/beta4, -0.00795 (inactive); in assay [5], -0.0144 (inactive); with R275C/beta4 it was 0.00879 (inactive).
As for `CC[C@@H]1/C=C/C=C/C[C@H](C)[C@@H](O)[C@](C)(O)C(=O)[C@H](C)[C@@H](O)[C@H](C)C(=O)[C@H](C)[C@@H](O)[C@H](C)/C=C/C(=O)O[C@H]2[C@@H](C)[C@@H](CC1)O[C@@]1(CC[C@@H](C)[C@@H](C[C@H](C)O)O1)[C@@H]2C`, the inhibition in [7] is -0.04%. Moreover, the score in [8] is -0.11. The mean signal in assay [2] was 201 (inactive). The red/green cell ratio (normalised) in assay [9] (actives lie on both sides) was 0.51 (inactive). Moreover, the normalised cell number turned out to be 1.1 in assay [9] (measured here: epithelial PC-3E GFP cell survival) and 0.56 in [9] (measured here: mesenchymal TEM4-18 mCherry cell survival).
Consider `NC(=NCc1ccc(Cl)cc1)SCCCc1cnc[nH]1`, for which the z-score is -0.336 (inactive) in [1]; -1.21 (inactive) and 0.08 (inactive) in assay [4]. Further, in assay [2], the mean signal is 232 (inactive). The remaining activity in [3] was 102% (inactive).
In the case of `Oc1ccc2c3c1OC1C(O)CC[C@@]4(O)[C@@H](C2)N(CC2CCC2)CC[C@]314` (some centres undefined), in assay [1], the z-score was -0.335 (inactive). Further, the mean signal in assay [2] was 241 (inactive).
Turning to `CC[C@@H](C(N)=O)N1CCCC1=O`, the inhibition in [10] was -4% (inactive). Besides, the fluorescence ratio (interference) in [11] was 1 (inactive). Besides, the z-score in [1] was -0.78 (inactive); in assay [16] (setting [17]) it was -0.985 (inactive) and 0.498 (inactive); in [16] (setting [18]) it was 0.204 and -0.0344; in assay [4] it was 0.685 (inactive) and 0.535 (inactive). Besides, the mean signal in assay [2] is 234 (inactive). Also, the compound was classed as inactive in [12], in [13], in [14] and in [15]. The log fold change Tl+ flux in the assay with F380Y/beta1 was -0.022 (inactive); in the assay on F380Y/beta4, 0.0243 (inactive); in [5], -0.0482 (inactive); in the assay with R275C/beta4, -0.0209 (inactive).
For `O[C@@H]1CCCC[C@H]1N1CCC(c2ccccc2)CC1`, the z-score is -0.802 (inactive) in assay [1], -0.566 (inactive) in [16] (setting [17]), -0.671 in [16] (setting [18]) and -0.07 (inactive) in assay [4]. For the same compound, in assay [2], the mean signal was 231 (inactive). The remaining activity in [3] is 96.8% (inactive).
Take `CN1C(=O)CN=C(c2ccccc2)c2cc(Cl)ccc21`: in [7], the inhibition was -7.18%. Besides, the score in assay [8] was found to be 0.95. The z-score in [1] is -0.636 (inactive); in [4], 1.09 (inactive). Further, the mean signal in assay [2] was 240 (inactive). Also, the log fold change Tl+ flux in the assay on F380Y/beta1 is -0.0264 (inactive); in the assay with F380Y/beta4 it was 0.0209 (inactive); in [5] it was -0.0437 (inactive); in the assay with R275C/beta4, 0.0195 (inactive).
In the case of `C[C@]12CC[C@H]3[C@@H](CCC4=CC(=O)CC[C@@H]43)[C@@H]1CC[C@@H]2O`, the z-score in [16] (setting [17]) is 0.634 (inactive); in assay [16] (setting [18]) it was 0.271. Moreover, the log fold change Tl+ flux in the assay with F380Y/beta1 is 0.000378 (inactive); in the assay on F380Y/beta4 it was 0.0107 (inactive); in assay [5] it was 0.0229 (inactive); with R275C/beta4, -0.0252 (inactive).
Consider `CC12CCC(=O)C=C1CCC1C2CCC2(C)C(O)CCC12` (centres undefined), for which, in [4], the z-score was -0.235 (inactive). The log fold change Tl+ flux in the assay on F380Y/beta1 is 0.0232 (inactive); in the assay on F380Y/beta4, -0.0491 (inactive); in assay [5], -0.042 (inactive); with R275C/beta4, -0.00525 (inactive).
As for `C[N+]1(C)CCN(c2ccccc2)CC1`, the inhibition in assay [10] is -1% (inactive). Also, the fluorescence ratio (interference) in [11] was 1 (inactive). Further, the z-score in assay [1] was -0.409 (inactive); in assay [4] it was 0.43 (inactive) and 1.15 (inactive). In [2], the mean signal was 284 (inactive). Moreover, the outcome in [15] was inactive. For the same compound, the log fold change Tl+ flux in the assay on F380Y/beta1 was -0.0597 (inactive); in the assay on F380Y/beta4 it was 0.0424 (inactive); in assay [5], -0.0251 (inactive); in the assay on R275C/beta4, -0.0438 (inactive).
